In PubChem BioAssay (Tox21):
Records with an inconclusive call do not appear. Active and inactive are the calls of the source. Calls come from the whole dose curve; as a rule, active = well fitted activation curve with a large enough effect in the signal ratio in the repeat runs (not every such curve was filed as active); inconclusive = weak or mixed curves, or effect the other way; inactive = no such curve, though single readings can be large or run the other way; the % refers to the signal ratio.

biological target: Peroxisome proliferator-activated receptor gamma (Homo sapiens) (UniProt P37231); experiment: qHTS assay to identify small molecule agonists of the peroxisome proliferator-activated receptor gamma (PPARg) signaling pathway (AID 743094); details: HEK293H PPARg-UAS-bla, beta-lactamase FRET ratio, 17 h; series mostly up to 57 µM; activation: at the top concentration
From the text: U.S. Tox21 Program National Center for Advancing Translational Sciences [NCATS] NIH Chemical Genomics Center [NCGC] U.S. Environmental Protection Agency [EPA] National Institutes of Environmental Health Sciences [NIEHS] National Toxicology Program [NTP] U.S. Food and Drug Administration [FDA] Tox21 Assay Overview: The peroxisome proliferator-activated receptors (PPARs) are lipid-activated transcription factors of the nuclear receptor superfamily with three distinct subtypes namely PPAR alpha, PPAR delta (also called PPAR beta) and PPAR gamma (PPARg). All these subtypes heterodimerize with Retinoid X receptor (RXR) and these heterodimers regulate transcription of various genes. PPAR-gamma receptor (glitazone receptor) is involved in the regulation of glucose and lipid metabolism. To identify the compounds that activate PPAR-gamma signaling, GeneBLAzer PPAR gamma UAS-bla HEK293H cell line (Invitrogen, Carlsbad, CA, USA) containing a beta-lactamase reporter gene under control of the control of an upstream activator sequence (UAS) stably integrated into HEK293H cells was used to screen Tox21 compound library.
Tox21 Assay Protocol Summary: PPARg-bla cells were dispensed at 3000 cells/6uL/well in 1536-well black wall/clear bottom plates using a Multidrop Combi (Thermo Fisher Scientific, Waltham, MA) dispenser. After the assay plates were incubated at 37C and 5% CO2 for 5 h, 23 nL of compounds dissolved in DMSO, positive controls or DMSO only was transferred to the assay plate by a Pintool station (Kalypsys, San Diego, CA). The assay plates were incubated at 37C for 17 h. After 1 uL of LiveBLAzerTM B/G FRET substrate was added using a Bioraptr Flying Reagent Dispenser (FRD) workstation (Beckman Coulter, Indianapolis, IN, USA), the plates were incubated at room temperature for 1 h, and fluorescence intensity was measured by an Envision plate reader (PerkinElmer, Shelton, CT).
% is set by controls: 0 for no effect and ±100 for the full control effect.

Peroxisome proliferator-activated receptor gamma (Homo sapiens), sequence (P37231 whole entry, looked up): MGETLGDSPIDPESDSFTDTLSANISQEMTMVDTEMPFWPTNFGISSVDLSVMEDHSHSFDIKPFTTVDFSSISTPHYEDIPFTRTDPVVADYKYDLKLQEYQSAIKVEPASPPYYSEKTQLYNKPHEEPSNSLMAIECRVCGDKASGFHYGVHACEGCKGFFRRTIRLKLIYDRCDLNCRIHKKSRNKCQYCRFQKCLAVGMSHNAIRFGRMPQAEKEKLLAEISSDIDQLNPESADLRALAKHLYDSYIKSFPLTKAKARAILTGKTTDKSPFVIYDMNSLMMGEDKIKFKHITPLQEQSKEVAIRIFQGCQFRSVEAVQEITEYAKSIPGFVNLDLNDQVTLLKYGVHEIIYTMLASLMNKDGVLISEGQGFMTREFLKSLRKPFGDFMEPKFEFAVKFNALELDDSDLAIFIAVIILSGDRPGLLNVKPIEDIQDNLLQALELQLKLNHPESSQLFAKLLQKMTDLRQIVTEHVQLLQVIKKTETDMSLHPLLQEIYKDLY

| Structure (SMILES) | activation | outcome |
| --- | --- | --- |
| Cc1cc(C)cc(OCC2CNC(=O)O2)c1 (stereo not given) | 2.27% (inactive) |  |
| NC(=O)c1c(Cl)cccc1Cl | -3.82% (inactive) |  |
| O=C(O)c1ccccc1S | -2.69% (inactive) |  |
| CC(=O)CCc1ccc(O)cc1 | 4.01% (inactive) |  |
| Oc1ccc2c(c1)OC[C@@H](N1CCC(O)(c3ccc(F)cc3)CC1)[C@H]2O | 3.32% (inactive) |  |
| CC(C=O)Cc1ccc(C(C)C)cc1 (stereo not given) | 6.08% (inactive) |  |
| CC(C)(O)c1ccccc1 | 0.126% (inactive) |  |
| C#CC(O)C(CC)CCCC (stereo not given) | 1.76% (inactive) |  |
| NCCN1CCNC1=O | 4.61% (inactive) |  |
| CCCCCN(CCCCC)C(=O)C(CCC(=O)O)NC(=O)c1ccc(Cl)c(Cl)c1 (stereo not given) | -0.899% (inactive) |  |
| OCC(O)[C@@H](O)[C@H](O)[C@H](O)CO[C@H]1O[C@H](CO)[C@@H](O)[C@H](O)[C@H]1O (stereo not given in full) | -8.86% (inactive) |  |
| O=C(O)/C=C/c1ccc(/C=C/C(=O)O)cc1 | -5.22% (inactive) |  |
| COc1ccc(N=[N+]([O-])c2ccc(OC)cc2)cc1 | 0.23% (inactive) |  |
| NCC[C@H](O)C(=O)N[C@@H]1C[C@H](N)[C@@H](O[C@H]2O[C@H](CN)[C@@H](O)[C@H](O)[C@H]2O)[C@H](O)[C@H]1O[C@H]1O[C@H](CO)[C@@H](O)[C@H](N)[C@H]1O | 0.67% (inactive) |  |
| CCCCNc1ccccc1 | 5.32% (inactive) |  |
| CCCCCCCCCCCl | -0.664% [at 78.9 µM] (inactive) |  |
| NS(=O)(=O)c1cc2c(cc1C(F)(F)F)NC(Cc1ccccc1)NS2(=O)=O (stereo not given) | -4.78% [at 26.2 µM] (inactive) |  |
| COC(C(=O)O)c1ccccc1 (stereo not given) | -3.61% (inactive) |  |
| CSc1nc(NC2CC2)nc(NC(C)(C)C)n1 | -5.23% (inactive) |  |
| C[N+](C)(C)CC[N+]1(C)Cc2c(Cl)c(Cl)c(Cl)c(Cl)c2C1 | -4.25% (inactive) |  |

| Structure (SMILES) | activation | outcome |
| --- | --- | --- |
| Fc1ccccc1-c1ccccc1 | -6.4% [at 78.9 µM] (inactive) |  |
| Cc1nccn1CC1CCc2c(c3ccccc3n2C)C1=O (stereo not given) |  | inactive |
| NC(CS)C(=O)O (stereo not given) | 0.276% (inactive) |  |
| C=CCSCC1Nc2cc(Cl)c(S(N)(=O)=O)cc2S(=O)(=O)N1 (stereo not given) | 1.6% (inactive) |  |
| CC(C)CCCCCCN | 0.213% (inactive) |  |
| COc1cc(O)cc(O)c1 | -0.665% (inactive) |  |
| C1=C\CC/C=C\CC/C=C\CC/1 | -2.31% (inactive) |  |
| CCN1CCN(c2cc3c(cc2F)c(=O)c(C(=O)O)cn3C2CC2)CC1 | 3.01% (inactive) |  |
| Cc1ncc(CSSCc2cnc(C)c(O)c2CO)c(CO)c1O | 1.04% (inactive) |  |
| O=C(O)/C=C/c1ccc(Cn2ccnc2)cc1 | 0.827% [at 26.2 µM] (inactive) |  |
| C=C(C)C(=O)NCCCN(C)C | -3.46% (inactive) |  |
| C=C(C)C1CC=C(C)C(O)C1 (stereo not given) | -1.43% [at 78.9 µM] (inactive) |  |
| C=CCOc1nc(OCC=C)nc(OCC=C)n1 | -0.501% (inactive) |  |
| CCc1cc(S(=O)(=O)O)c2cc(C(C)C)cccc1-2 | 5.45% (inactive) |  |
| COCCOC(=O)CC#N | 0.683% (inactive) |  |
| COc1cccc(OC)c1 | 5.09% (inactive) |  |
| O=C1C(CCS(=O)c2ccccc2)C(=O)N(c2ccccc2)N1c1ccccc1 (stereo not given) | -6.61% [at 26.2 µM] (inactive) |  |
| CC(C)CCOC(=O)CC(C)C | -5.74% (inactive) |  |
| C[C@H](O)C(=O)Nc1c(I)c(C(=O)NC(CO)CO)c(I)c(C(=O)NC(CO)CO)c1I | 2.47% [at 26.2 µM] (inactive) |  |
| CC(=O)NC(Cc1ccccc1)C(=O)O (stereo not given) | 2.32% (inactive) |  |
